Consider 95 molecules from PubChem BioAssay AID1578 (Sanford-Burnham Center for Chemical Genomics, 2009).

Screen size: about 290,000 compounds; about 3,000 (1%) were called active. No stated cut-off is given here; in the data, active means inhibition mostly above about 36% (no sharp cut-off); inactive means mostly below about 34%. The full list was thinned out, with actives kept by preference.

A short description of the test: inhibition of NOD1-driven NF-kB reporter – cell-based, luminescence, uHTS, primary screen (AID 1578).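 Further: HEK-293T reporter cells stimulated with the NOD1 agonist gamma-tri-DAP.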 The conditions noted are these: NOD1-driven NF-kB luciferase reporter cells, at 4 µM, active compounds read high. On the technique in general: Reporter assays use an easily measured gene product as a stand-in for the process of interest.
Broadly, the inhibition is the relative decrease from the control value, in per cent. With `O=C(Nc1nccs1)c1ccc(N2CCOCC2)c([N+](=O)[O-])c1`, the inhibition is -45.2% (inactive).
With `CCOC(=O)C(Cc1ccccc1)NC(=O)CNC(C)=O` (stereo not given), the inhibition is -11.4% (inactive).
With `Cc1ccc(-c2ccc(/C=N/n3cnnc3)o2)cc1Cl` the figure was -11.3% (inactive); with `COc1ccc(CC(=O)N2CCN(c3cccc(C)c3C)CC2)cc1`, -24.5% (inactive); with `CCn1c(C)nc2cc(C(=O)n3cc(C(=O)c4cc(F)ccc4O)cn3)ccc21`, 23.8% (inactive).
In the case of `O=C1C=C(c2ccccc2)C[C@H](c2cccs2)[C@H]1n1cnc([N+](=O)[O-])c1`, the inhibition was -24.8% (inactive).
With `O=C(N/N=C/c1ccc(-c2ccccc2)o1)c1ccccc1O` the figure was -1.6% (inactive).
As to `CCOC(=O)N1CCN=C1SCc1ccc(Cl)c(Cl)c1`, the inhibition was -47.1% (inactive).
With `CC1=NN(Cc2ccccc2)C(=O)C1C(c1ccncc1)C(C#N)C#N` (stereo not given), the inhibition was 5.2% (inactive).
`CC(=O)C1=C(O)C(=O)N(Cc2ccco2)C1c1cccc(F)c1` (stereo not given): the inhibition was -28% (inactive).
With `CCCC(=O)NC(C)c1nc2ccccc2n1C` (stereo not given), the inhibition was 36.2% (active).
Take `CCc1ccc(NC(=O)CSc2nnc(-c3n[nH]c4ccccc34)n2-c2ccccc2)cc1`: the inhibition is 6% (inactive).
Consider `CNC(=O)C1CCN(S(=O)(=O)c2c(C)noc2/C=C/N(C)C)CC1`, for which the inhibition is -22.5% (inactive).
Turning to `CSCC(=O)N1CCC(Oc2cccc(C(=O)NCc3ccccn3)c2)CC1`, the inhibition is -24% (inactive).
In the case of `Cc1ccc(S(=O)(=O)NC(C)(C)CSc2nnc(N)s2)cc1`, the inhibition was -25.5% (inactive).
For `Cc1ccc(S(=O)(=O)N(CC(=O)Nc2cccnc2)c2cccc([N+](=O)[O-])c2)cc1` the value was -14.2% (inactive); for `O=C(c1cc(-c2ccccc2Cl)nc2ccc(Br)cc12)N1CCN(c2ccccn2)CC1`, -7.5% (inactive); for `O=[N+]([O-])c1ccc(C2Nc3cccc4cccc(c34)N2)cc1`, 25.1% (inactive).
In the case of `O=C(N/N=C/c1ccccn1)c1ccc([N+](=O)[O-])cc1`, the inhibition was 67.9% (active).
With `O=C(Nc1cccnc1)Nc1cc(Cl)cc(Cl)c1` the figure was 76.8% (active); with `COc1ccc(C(=O)/C=C/C(=O)N(Cc2ccc(F)cc2)C(C(=O)NC2CCCCC2)c2ccncc2)c(O)c1` (stereo not given), -6.1% (inactive).
Regarding `Cc1ccc(NC(=S)NC(NC(=O)N(C)C)C(Cl)(Cl)Cl)cc1` (stereo not given), the inhibition is -18.2% (inactive).
Regarding `COc1ccc2cc(C#N)c(N3CCOCC3)nc2c1`, the inhibition was 2.7% (inactive).
In the case of `CCn1c(SCC(=O)N2CCCc3ccccc32)nc2ccccc2c1=O`, the inhibition was -37.5% (inactive).
With `CCOC1(OCC)N=C(N)C2(C#N)C(c3ccc(NC(C)=O)cc3)C12C#N` (stereo not given), the inhibition is -12.4% (inactive).
For the molecule `Oc1ccc(N=Nc2ccc3c(c2)OCCO3)c2ncccc12`, the inhibition was 106% (active).
Take `Oc1[nH]c2ccccc2c1C=Nc1ccc2c(c1)OCO2`: the inhibition was 14.2% (inactive).
For `Cc1ccc(C(=O)Nc2cccnc2Cl)cc1Cl` the value was -74.4% (inactive).
Regarding `Cc1cc(NC(=O)c2cccnc2)ccc1NC(=O)c1ccco1`, the inhibition was -65.2% (inactive).
Turning to `C=CCNC(=O)C1CCN(c2c([N+](=O)[O-])cc(C(F)(F)F)cc2[N+](=O)[O-])CC1`, the inhibition is 2.2% (inactive).
As to `CC(=O)C1=C(O)C(=O)N(c2nccs2)C1c1ccccc1` (stereo not given), the inhibition was -8.5% (inactive).
With `CCC(=O)Nc1c2c(nn1-c1ccc(OC)cc1)CSC2`, the inhibition was -5.8% (inactive).
Turning to `O=C(/C=C/c1ccc(F)cc1)NC(=S)NC1CCCCC1`, the inhibition is 36.3% (active).
On to `C=C(C)CN(CC)c1nc(N)c2c(N)nc3c(c2c1C#N)CC(=O)N3C12CC3CC(CC(C3)C1)C2`, for which the inhibition is -11.3% (inactive).
For `COc1cc(/C=N/O)ccc1OCc1ccc(Cl)cc1`, the inhibition was -6.6% (inactive).
With `O=C1CN(C(=O)NCC(=O)N[C@H](Cc2ccccc2)C(=O)O)c2ccccc2N1`, the inhibition is -34.2% (inactive).
For `COC(=O)c1ccccc1NC(=O)C(C)n1nc(C)c2c(C)n(-c3ccccc3)nc2c1=O` (stereo not given), the inhibition is 7.4% (inactive).
For the molecule `O=C(/C=C/Nc1ccc(F)cc1F)c1ccco1`, the inhibition was -11.6% (inactive).
Turning to `CNc1ccccc1C(=O)OC(C)C(=O)Nc1ccc(Cl)cn1` (stereo not given), the inhibition was 54.3% (active).
For the molecule `COc1ccc(-c2oc(NC(=O)c3ccc(C)cc3)c(C#N)c2-c2ccc(OC)cc2)cc1`, the inhibition was -18.9% (inactive).
As to `COc1ccc(C(=O)ON=C2CCN(C)CC2)cc1`, the inhibition was -31.9% (inactive).
With `O=C(CP(=O)(c1ccccc1)c1ccccc1)Nc1cccc(CP(=O)(c2ccccc2)c2ccccc2)c1`, the inhibition was 7.2% (inactive).
With `Cc1cccc(N2CCCn3c2nc2c3c(=O)n(CCN3CCOCC3)c(=O)n2C)c1`, the inhibition is 17.7% (inactive).
With `CC(C)(C)c1ccc(NC(=O)N2CCN(c3ccc([N+](=O)[O-])cn3)CC2)cc1` the figure was 29.4% (active); with `COc1cccc(/C=N/Nc2ncnc(N)c2[N+](=O)[O-])c1OC`, 53.3% (inactive).
With `Cc1ccc(-c2noc(CCCC(=O)NCC3CCCO3)n2)cc1` (stereo not given), the inhibition was 8.8% (inactive).
Turning to `Cc1ccc(S(=O)(=O)Cc2ccc(C(=O)N3CCN(c4cccc(C)c4C)CC3)o2)cc1`, the inhibition is 27.1% (inactive).
In the case of `Cc1cc(C(=O)COc2ccc3ccc(=O)oc3c2)c(C)n1Cc1cccs1`, the inhibition was 22.1% (inactive).
Consider `Cc1cc(C)cc(NC(=S)NCc2cccnc2)c1`, for which the inhibition is -23.4% (inactive).
For `S=C(NCc1ccc(Cl)cc1)NN1CCOCC1` the value was -24.6% (inactive).
In the case of `COc1ccc(NS(=O)(=O)c2cccc(C(=O)OCC(=O)NC3CC3)c2)cc1`, the inhibition was 7.3% (inactive).
On to `COc1ccc(NC(C)=O)cc1S(=O)(=O)NC(Cc1ccccc1)C(=O)O` (stereo not given), for which the inhibition is -2.4% (inactive).
In the case of `O=C(NC1CCCCCC1)c1cc(S(=O)(=O)N2CCCCC2)ccc1N1CCOCC1`, the inhibition is -7.1% (inactive).
With `O=C(Cn1c(=O)c2cccn2c2ccccc21)Nc1ccc(F)cc1F`, the inhibition was -12.1% (inactive).
With `Cc1ccc2c(c1)N(S(=O)(=O)c1cc(-c3onc(C)c3C)ccc1C)CCO2`, the inhibition was 29.7% (inactive).
For `CCc1c(O)nc(SCC(=O)Nc2ccccc2C)n(-c2ccc(C)cc2)c1=O`, the inhibition was -22.6% (inactive).
Take `CCOc1ccccc1NC(=S)NC(=O)C1CC1`: the inhibition is 65.9% (active).
In the case of `Cc1ccc(C(=O)CSc2nnc3c4ccccc4nc(Cc4ccccc4)n23)cc1`, the inhibition is -10.1% (inactive).
For `Nc1nnnn1/N=C/c1ccccc1` the value was -4% (inactive).
As for `O=c1c(-c2ccc(Cl)cc2)c[nH]n1-c1ccccc1`, the inhibition was -5.7% (inactive).
Regarding `Cc1cc(=O)oc2c(C)c(OCC(=O)NCCCn3ccnc3)ccc12`, the inhibition is 1.8% (inactive).
In the case of `O=C(O)c1cccc(NC(=O)c2cc(NC(=O)c3ccccc3)cc(NC(=O)c3ccccc3)c2)c1`, the inhibition was 12.6% (inactive).
For `CC(c1ccccc1)n1c(N2CCNCC2)nc2c1c(=O)[nH]c(=O)n2C` (stereo not given), the inhibition is -36.1% (inactive).
For `N#C/C(=C\c1ccc(OCC(N)=O)cc1)c1ccccc1` the value was -59.4% (inactive).
`COC(=O)c1cccc(NC(=O)Cn2nnc3ccccc32)c1`: the inhibition was -17.8% (inactive).
For the molecule `O=S(=O)(c1cnc(Cl)c(Cl)c1)N1CCN(c2ncccn2)CC1`, the inhibition was -5.2% (inactive).
In the case of `CCNS(=O)(=O)c1ccc(CCC(=O)Nc2cc(Cl)ccc2Oc2ccccc2)cc1`, the inhibition is 34% (inactive).
With `Nc1nc(COc2ccccc2C=O)nc(Nc2ccccc2)n1`, the inhibition is -7.7% (inactive).
With `COCCCn1c(SCC(=O)Nc2ccc(C(C)=O)cc2)nc2ccccc2c1=O` the figure was -25.3% (inactive).
`O=C(O)c1cccc(NC(=S)NCc2ccccc2)c1`: the inhibition is -23.1% (inactive).
With `COc1cc2ncnc(NCc3ccccc3)c2cc1OC`, the inhibition was -4.6% (inactive).
Turning to `C[n+]1ccccc1/C=C1\Sc2ccccc2N1CCO`, the inhibition was -20.4% (inactive).
Regarding `O=C(OCC(=O)N1CCc2ccccc21)c1c2c(nc3ccccc13)CCCCC2`, the inhibition is 4.9% (inactive).
Consider `COc1cccc(NC(=O)CSc2ccc3nnc(-c4ccncc4)n3n2)c1`, for which the inhibition is 10.7% (inactive).
Take `Clc1ccc(-n2nnc(-c3cccnc3Cl)n2)cc1Cl`: the inhibition was -3% (inactive).
For `O=C(O)CSCC(=O)NCc1csc2ccc(Cl)cc12`, the inhibition is 0.3% (inactive).
Turning to `COc1ccc2nc(NC3=NC(c4ccccc4)CC(=O)N3)nc(C)c2c1` (stereo not given), the inhibition is -18.7% (inactive).
Regarding `CC1=Nc2cc(C(=O)NCC3CCCO3)ccc2Sc2ccc(Br)cc21` (stereo not given), the inhibition is 8.4% (inactive).
In the case of `O=C(O)c1ccc(S(=O)(=O)c2ccc3c(c2)C(=O)N(c2ccc(O)cc2)C3=O)cc1`, the inhibition was -1.2% (inactive).
For the molecule `CCCC(=O)C1=C(O)C(C(=O)OC)C(C)(C)CC1=Nc1ccccc1` (stereo not given), the inhibition was -9.6% (inactive).
`CCC(CC)=NNC(=O)c1ccccc1OCc1ccc(F)cc1`: the inhibition was -13.1% (inactive).
`CCn1c(=O)c([N+](=O)[O-])c(N2CCSCC2)c2ccccc21`: the inhibition was 8.8% (inactive).
Regarding `Cc1cccc(NC(=S)NCCC(c2ccccc2)c2ccccc2)c1`, the inhibition is 7.2% (inactive).
For `Cc1sc2ncnc(N3CCN(Cc4ccccc4)CC3)c2c1-c1ccccc1`, the inhibition was 43.2% (inactive).
As for `COc1ccccc1CNC(=O)Cn1nnnc1CN(C)C(C)C`, the inhibition was -103% (inactive).
For the molecule `Cc1cc(C(=O)Nc2ccccn2)cs1`, the inhibition was -53.4% (inactive).
For `c1ccc(Oc2cnc3ccccc3n2)cc1`, the inhibition is 13.1% (inactive).
On to `NC(=O)/C(=C/c1cccnc1)NC(=O)c1ccccc1`, for which the inhibition was 4.1% (inactive).
For `O=C(O)C(Cc1ccccc1)N1C(=O)/C(=C/c2cccs2)SC1=S` (stereo not given) the value was 3% (inactive).
On to `N#C/C(=C\c1ccc([N+](=O)[O-])o1)c1nc2ccccc2[nH]1`, for which the inhibition was 96.8% (active).
`CCCc1nnc(NC(=O)CCC(=O)N2CCN(Cc3cc(F)ccc3OC)CC2)s1`: the inhibition was -10.4% (inactive).
On to `C/C(=N\NC(=O)c1cc2ccccc2cc1O)c1cccs1`, for which the inhibition was 5.7% (inactive).
Turning to `CC(C)CC(=O)c1c[nH]c(C(=O)O)c1`, the inhibition was -16.9% (inactive).
As for `CCOP(=O)(c1ccc(N(C)C)cc1)C(O)c1ccccc1` (stereo not given), the inhibition was -12.2% (inactive).
As for `CN1CCN(C(c2ccc(C(F)(F)F)cc2)c2ccc3cccnc3c2O)CC1` (stereo not given), the inhibition is 23.8% (inactive).
